# Only some compounds are listed: those with a hit (about 7.8% of all), similar ones and a draw of the others.
# Marburg entry inh: blocks Marburg virus binding to or entry into cells; Potency, µM (top dose mostly 37.8 µM), for inactives: top-dose activity change, negative = inhibition, actives largely listed as inhibitors; Marburg virus pseudotyped entry inhibition, cell reporter; actives 1.8% (n = 300,000); calls by dose curve; tested in HEK293 cells; further: potency means the concentration at half of the fitted maximal effect
# HCMV inh: blocks human cytomegalovirus replication; activity change, negative = inhibition, % at 57.5 µM; actives 4.5% (n = 410,000); HFF cells, HCMV-luciferase reporter, 72 h; active compounds read low; AID 1259415; in the data active means activity change below about -60%; inconclusive means no clear call, values can overlap the other calls; inactive means above about -39%
#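 Compounds were evaluated in HFFs infected with an HCMV luciferase reporter virus (MOI 1 PFU/cell). Luciferase in lysates collected 72 h post infection served as the replication measure.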
# VACV Venus inh: vaccinia inhibition (Venus reporter) | Vaccinia virus Venus reporter expression, fluorescence | Potency, µM (highest dose often 36.5 µM), inactives show at the top dose activity change, negative = inhibition, actives largely listed as inhibitors | actives 0.46% (n = 330,000) | AID 720580; calls by dose curve; tested in A549 cells; further: potency means the concentration at half of the fitted maximal effect; nearly all actives have a fitted effect of over 30% in size
# HCV inh: HCV inhibition; Huh7.5.1 HCVcc-Cre infection, luciferase reporter, 44 h; Potency, µM (top dose mostly 41.8 µM), for inactives: top-dose activity change, negative = inhibition, usual class: inhibitors; actives 3.4% (n = 340,000); AID 651820; active means well fitted inhibition curve with a large enough effect; inconclusive means small, poorly fitted or top-dose-only effect, or another doubt; inactive means no such curve, though single readings can be large or run the other way; further: potency means the concentration at half of the fitted maximal effect
#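 Seed cells (1,000/well) for 4 h; treat with compound and infect with HCVcc-Cre, moi about 0.5. Incubate 44 h, then detect luciferase activity.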
# Vaccinia mCherry: inhibitors of vaccinia virus infection (mCherry reporter signal) | Vaccinia virus mCherry reporter infection, fluorescence | Potency, µM (titrated, usually from 36.5 µM), without a hit: at the top dose activity change, negative = inhibition, hits mostly inhibitors | actives 0.63% (n = 310,000) | AID 720579; calls by dose curve; tested in A549 cells; further: potency means the concentration at half of the fitted maximal effect; nearly all actives have a fitted effect of over 35% in size
# LASV entry inh: inhibitors of Lassa virus binding or cell entry; actives 1.2% (n = 300,000); Potency, µM (series often up to 37.9 µM), without a hit: at the top dose activity change, negative = inhibition, actives largely listed as inhibitors; Lassa virus pseudotype entry inhibition, cell reporter; AID 540256; calls by dose curve; tested in HEK293 cells; further: potency means the concentration at half of the fitted maximal effect; nearly all actives have a fitted effect of over 50% in size
# Active calls of the source: *; i = inactive; ? = inconclusive; nt = no result shown; [ ] = dose if it differs, or a comment. On the % scale 0 is the no-effect control and ±100 the full control effect.
SMILES,Marburg entry inh,HCMV inh,VACV Venus inh,HCV inh,Vaccinia mCherry,LASV entry inh
Cc1c(C(=O)c2no[n+]([O-])c2C(=O)c2cnn(C)c2C)cnn1C,-2.5%,-107.0*,-12.9%,?,-16.0%[1.46 µM],2.3%
CCOC(=O)N1CCC(N2C(=O)c3ccccc3C2Nc2cc(OC)c(OC)c(OC)c2)CC1 (stereo not given),nt,-17.1,-21.0%,7.5%,13.3%,nt
Cc1ccc(-c2cc(C(F)F)nc(NCc3cccs3)n2)cc1,5.3%,28.0,-12.7%,?,-10.5%,?
COc1ccc(-c2noc(CN(C(=O)C(C)Oc3ccc(C)cc3)C(C)C)n2)cc1 (stereo not given),?,?,-17.8%,nt,-16.9%,-21.6%[46.1 µM]
CCCN1C(=O)c2ccccc2NC1c1ccc(OC)c(COc2ccc([N+](=O)[O-])c(C)c2)c1 (stereo not given),nt,nt,-20.4%,nt,14.2%,nt
O=C(CSc1nc2c([nH]c3ccccc32)c(=O)n1-c1ccc(Cl)cc1)N1CCCCCC1,nt,-7.7,4.7%,nt,-3.3%,-21.3%[46.1 µM]
Cc1c(CCOC(=O)c2ccc([N+](=O)[O-])cc2)sc[n+]1CC(=O)c1ccccc1,-11.7%[46.1 µM],7.3,-12.4%,-18.1%,-14.1%,-0.7%[46.1 µM]
COc1ccc(NC(=S)/N=C(\N)Nc2nc(C)c3ccc(C)cc3n2)cc1,nt,-34.9,nt,11.2µM*,nt,nt
ClCCN(CCCl)c1ccc(-n2cnc3c(Cl)ncnc32)cc1,?,-18.8,-2.0%,12.6µM*,-9.0%,?
COc1ccc2c(c1)c(=O)c(C(=O)c1ccc(C)cc1)cn2Cc1ccccc1F,11.2µM*,-69.2*,-24.4%,nt,-25.6%,?
Cc1cc(C)c(S(=O)(=O)c2ccc(Cl)cc2C)c(Cl)n1,-3.9%[46.1 µM],-20.3,4.0%,?,i,-5.5%
Cc1nnsc1NC(=O)OCc1ccc(Cl)cc1Cl,2.1%,9.0,-12.3%,-26.0%,nt,3.3%
O=c1c(Cl)c(Cl)cnn1Cc1nnc(-c2ccc(Cl)cc2)o1,?,?,?,10µM*,?,?
CCOc1ccc2[nH]c(=O)c(CN(CCO)Cc3nnnn3CCc3ccccc3)cc2c1,0.8%,21.3,nt,-12.5%,nt,10.2%
COc1cccc(F)c1-c1nc2ccccc2n1C(C(=O)Nc1c(C)cccc1C)c1ccccc1 (stereo not given),nt,-33.3,nt,nt,nt,nt
CCOc1ccc(OCC)c(NC(=O)CSc2nc3c(c(=O)n(C)c(=O)n3C)n2C(C)C)c1,?,-62.5*,-20.1%,10µM*,-24.5%,?
Cc1nn2c(NCCN(C)C)c3c(nc2c1-c1ccccc1)CCCC3,10µM*,?,-13.0%,7.08µM*,-25.1%,-15.7%[46.1 µM]
CCOc1ccccc1NC(=O)CC1C(=O)NCCN1C(=O)c1ccc(F)cc1 (stereo not given),-20.3%[46.1 µM],8.9,-6.6%,nt,0.7%,8.0%[46.1 µM]
CCCc1nnc(NC(=O)C2CC(=O)N(CCc3ccc(F)cc3)C2)s1 (stereo not given),8.2%[46.1 µM],1.8,-16.2%,5.4%,-21.8%,7.3%[46.1 µM]
COCCCNC(=O)CSc1nc2c(sc3ccccc32)c(=O)n1CCCC(=O)NCCOC,7.2%[46.1 µM],-23.1,-12.0%,nt,-15.1%,-5.6%[46.1 µM]
CCN(C(=O)CCc1nc(-c2ccc(OC)cc2)no1)c1cc(OC)ccc1OC,-16.7%,-21.0,?,11.2µM*,nt,?
Clc1ccc(-c2cn(-c3ccc(Cl)cc3)c3[n+]2CCCCC3)cc1,?,?,-10.3%,1.4%,-5.5%,21.1%
CC(=O)Nc1nc(COc2ccccc2)cs1,3.6%,99.9,-10.8%,15.9%,-12.6%,0.4%
Cc1c(Cl)cccc1-n1ncc(C(=O)Nc2ccc3c(c2)OCCO3)c1C1CCN(C(=O)OC(C)(C)C)CC1,nt,-82.3*,-15.0%,nt,-5.1%,?
Cc1ccc(S(=O)(=O)Nc2ccc(-c3csc(-c4ccccc4)n3)cc2)cc1,-22.5%,-35.2,-29.9%,10µM*,?,?
SMILES,Marburg entry inh,HCMV inh,VACV Venus inh,HCV inh,Vaccinia mCherry,LASV entry inh
COc1ccc(CCNC(=O)CSc2ccc(-c3ccco3)nn2)cc1OC,?,-63.2*,-9.0%,-0.3%,-1.9%,?
COc1ccccc1N1CCN(C(=O)C2CCN(S(=O)(=O)c3cccs3)CC2)CC1,0.4%[46.1 µM],41.8,-3.0%,nt,-8.8%,?
Cc1coc2c(O)cc3c(c12)O[C@@]1(N2CCCCC2)C(=O)NCCC[C@@H]31,-27.4%,nt,nt,nt,nt,nt
CCOc1ccc2nc(NC3=NC(c4ccc(OC)cc4)CC(=O)N3)nc(C)c2c1 (stereo not given),?,-70.4*,-19.0%,8.91µM*,-21.5%,?
Cc1cc(NC(=O)c2cc(-c3ccncc3)nc3ccccc23)ccc1Br,?,-13.9,-18.7%,8.91µM*,?,?
Cc1ccc(-n2nc3c(=O)n(C(C)C(=O)NCc4ccccc4Cl)nc(C)c3c2C)cc1 (stereo not given),nt,-91.7*,nt,?,nt,nt
Cc1ccccc1NC(=O)c1nc(SCc2ccccc2F)ncc1Cl,nt,nt,-18.1%,nt,24.1%,nt
CN(CC(=O)NCCc1ccc(S(N)(=O)=O)cc1)Cc1c(F)cccc1Cl,0.2%[46.1 µM],2.1,-0.8%,-4.5%,0.2%,nt
Cc1ccc(C(=O)Nc2ccccc2-c2ccccc2)cc1S(=O)(=O)Nc1cccc(C)c1C,?,-34.5,?,10µM*,-29.4%,-42.2%
COc1cccc(Nc2nccc3[nH]c(-c4cccc(C(F)(F)F)c4)nc23)c1,nt,-18.0,nt,nt,nt,nt
Cc1cn2c(=O)cc(COC(=O)c3ccc(NC(=O)c4ccccc4C)cc3)nc2s1,nt,-32.6,-7.0%,nt,-9.9%,9.8%[46.1 µM]
COc1ccc(O)c(/C=N/NC(=S)Nc2cccnc2)c1,nt,0.4,?,?,11.2µM*,nt
CCCCn1c(/N=C/c2cc(OC)ccc2O)nc2ccccc21,-19.5%,5.5,3.55µM*,-4.5%,?,0.3%
CCOc1ccc(CNC(=O)C2CCN(c3nnc(C)c4c(C)n(-c5ccc(C)cc5)nc34)CC2)cc1,nt,-74.5*,nt,12.6µM*,nt,nt
CC(NC(=O)c1cccnc1)c1nnc2n1CCN(Cc1ccc(-c3ccccc3Cl)o1)CC2 (stereo not given),nt,nt,-15.9%,nt,i,nt
CCOc1ccc(N2C(=O)C(=O)/C(=C(/O)c3ccccc3)C2c2ccccc2[N+](=O)[O-])cc1 (stereo not given),?,-73.0*,-4.3%,13.4%,-22.2%,3.0%
CC(NCc1ccccc1O)C12CC3CC(CC(C3)C1)C2 (stereo not given),nt,-86.9*,nt,-4.7%,nt,nt
Cc1cccc(C)c1OCCn1nc(C(=O)O)c2ccccc2c1=O,10µM*,-26.7,-2.7%,1.3%,nt,6.31µM*
Nc1c(C(=O)NC2CC2)sc2nc3c(c(-c4ccco4)c12)CC/C3=C/c1ccco1,4.47µM*,nt,8.6%,?,-27.4%,6.8%
N#CCCn1cc(/C=N/NC(N)=S)c(-c2ccc(Br)cc2)n1,?,-70.1*,?,?,-29.2%,-1.8%[46.1 µM]
CN[C@H]1CCc2cc(OC)c(OC)c(OC)c2-c2ccc(OC)c(=O)cc21,nt,-95.0*,?,-7.5%,?,nt
CCCCNC1C(CC)C(CCC)C(C#N)(C#N)C1(C#N)C#N (stereo not given),?,nt,-26.4%,12.6µM*,nt,?
CON(C)C(=O)/C=C/[C@@H](CC1CCCC1)NC(=O)C(F)(F)F,nt,-14.4,nt,nt,nt,nt
C[C@H]1[C@@H](C(=O)N2CCCC2)CC(=O)C(=NOCc2ccccc2)C[C@H]1c1ccccc1,0.3%[14.2 µM],nt,nt,nt,nt,?

# Compound activity from PubChem BioAssay.
